Common to all, as to experiment: NCI-60 one-dose screen, 48 h (100 = growth as untreated, 0 = no growth, -100 = all killed)
Conditions in all cases: 10 µM unless noted

The subject of test [1] is DU-145 prostate.
For test [2], the system named is K-562 leukemia.
The test system of test [3] is MALME-3M melanoma.
In test [4] the test system is MDA-MB-231 breast.
Test [5] concerns RXF 393 renal.
For test [6], the system named is SF-268 CNS.
For test [7], the system named is SF-295 CNS.
The test system of test [8] is SF-539 CNS.
Test [9] relates to UACC-257 melanoma.
The test system of test [10] is M14 melanoma.
Test [11] deals with HCT-15 colon.
Test [12] relates to HT29 colon.
Test [13] deals with SNB-75 CNS.
For test [14], the system named is SNB-19 CNS.
For test [15], the system named is U251 CNS.
In test [16] the test system is PC-3 prostate.
Test [17] has as its system SK-MEL-5 melanoma.
The test system of test [18] is UACC-62 melanoma.
Test [19] relates to LOX IMVI melanoma.
In test [20] the test system is SK-MEL-28 melanoma.

Compounds without any hit were thinned out: in the full panel of roughly 83,000, 20% have a hit.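 Assay: single dose, 48 h. Readout: percent growth (0 = no net growth; negative = cell death). Active: <10.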 Unmarked numbers belong to inactive results. Calls of active or inactive are those of the source.

Take `CCOc1ccc(-n2nc(C(=O)NCc3ccccc3OC)nc2-c2cc(OC)c(OC)c(OC)c2)cc1`: the growth in [1] was 65.2%; in test [2] it was 22.1%; in test [3], 87.5%; in test [4], 17.8%; in test [5], 43.5%; in test [6], 54.1%. The growth in test [7] is 34.8%; in test [8], 49.2%; in test [9], 62.7%; in [10] it was 42.2%; in test [11], 29%; in test [12] it was 40.6%. Besides, the growth was 30% in test [13]; 45.2% in test [14]; 42.5% in test [15]; 24.6% in test [16]; -1.22% (active) in test [17]; 37% in test [18]. Besides, the growth in [19] was 36.3%; in [20], 36.6%.
Regarding `COc1ccc(C(=O)Cn2c(C(=O)c3ccc(OC)cc3)nc3ccccc32)cc1`, the growth was 54.6% in test [1]; 7.61% (active) in [2]; 37.2% in test [3]; 27.8% in test [4]; 20.4% in test [5]; 44.5% in test [6]. Besides, the growth was 1.78% (active) in test [7]; 19.4% in test [8]; 48.5% in [9]; -2.49% (active) in test [10]; 15.9% in [11]; 14.9% in test [12]. Moreover, the growth in [13] is 10.4%; in test [14] it was 48.8%; in test [15], 18.3%; in test [16], 34.2%; in [17], 23.5%; in [18], 13.9%. Moreover, the growth in test [19] is 38.8%; in test [20], 42.8%.
As for `COc1cccc(-c2cc(-c3cccc(Cl)c3)c(C#N)c(=O)[nH]2)c1`, the growth is 88% in test [1]; 31.3% in test [2]; 69.8% in test [3]; 96.1% in [4]; 75% in test [5]; 79.1% in test [6]. The growth is 74.2% in test [7]; 74.5% in [8]; 85.5% in test [9]; 58.3% in test [10]; 48.6% in [11]; 103% in [12]. Moreover, the growth is 30.8% in test [13]; 71.8% in test [14]; 73.2% in [15]; 73.7% in test [16]; 68.6% in [17]; 42.4% in test [18]. Moreover, the growth in test [19] is 75.1%; in test [20], 72.3%.
With `COc1ccc(C2=CN3CC=CC3CC2=O)cc1` (stereo not given), the growth in test [1] is 98.9%; in test [2] it was 98.4%; in [3], 81.6%; in test [4], 105%; in test [5], 110%; in test [6] it was 98.2%. Further, the growth in test [7] was 93.3%; in test [8], 95%; in [9], 92.9%; in [10], 106%; in [11], 95.2%; in [12], 90.5%. In addition, the growth in [13] was 90.9%; in test [14], 105%; in test [15] it was 94.5%; in test [16], 92.1%; in test [17], 100%; in test [18], 105%. For the same molecule, the growth in test [19] is 104%; in test [20], 102%.
As for `N=c1c(S(=O)(=O)c2ccccc2)cc2c(=O)n3ccccc3nc2n1CC1CCCO1` (stereo not given), the growth in [1] was 110%; in test [2], 113%; in test [3] it was 118%; in test [4] it was 97.9%; in [5], 113%; in test [6] it was 100%. Also, the growth is 112% in [7]; 95.6% in [8]; 109% in test [9]; 104% in test [10]; 119% in [11]; 120% in test [12]. Further, the growth in [13] is 73.9%; in [14], 103%; in test [15], 108%; in test [16], 95.3%; in [17] it was 99.7%; in [18], 99.8%. The figures for the growth in test [19] and in [20] were 98.7% and 108%, respectively.
For the molecule `CCc1ccc(CCC(=O)Nc2ncc(Cc3ccccc3)s2)o1`, the growth was 26.7% in test [1]; 11.8% in [2]; 65.2% in [3]; 52.5% in test [4]; 2.15% (active) in test [5]; 61.1% in test [6]. The growth is 15.1% in [7]; -10.1% (active) in test [8]; 58.9% in test [9]; 10.5% in test [10]; 20.2% in [11]; 9.07% (active) in test [12]. In addition, the growth in test [13] was 3.46% (active); in test [14] it was 52.9%; in test [15], 27.2%; in test [16], 26.7%; in test [17], 42.8%; in test [18], 23%. Besides, the growth in test [19] was 42.4%; in test [20] it was 56.4%.
Consider `CCOC(=O)c1[nH]c2c(c1C)-c1[nH]c(=O)c(S(=O)(=O)c3ccccc3)cc1SC2`, for which the growth was 15.4% [100 µM] in test [1]; 49.8% [100 µM] in test [2]; 4.32% [100 µM] (active) in test [3]; 25.6% [100 µM] in test [4]; -5.27% [100 µM] (active) in [5]; 21.8% [100 µM] in test [6]. Also, the growth is 8.44% [100 µM] (active) in [7]; 30% [100 µM] in test [8]; 66.8% [100 µM] in [9]; 51.8% [100 µM] in test [10]; 72.8% [100 µM] in test [11]; 13.4% [100 µM] in test [12]. Further, the growth is 17% [100 µM] in test [13]; 94.7% [100 µM] in test [14]; 31.9% [100 µM] in test [15]; -29.5% [100 µM] (active) in test [16]; 35.9% [100 µM] in [17]; 21.2% [100 µM] in test [18]. The growth in [19] was 50% [100 µM]; in [20], 20.7% [100 µM].
As for `N#Cc1ccc(O)c(C2=NCC(Cc3ccccc3)O2)c1` (stereo not given), the growth in [1] was 55.7%; in test [2], 26.5%; in [3] it was 64.3%; in test [4], 77.6%; in [5] it was 62.4%; in [6] it was 52.2%. Further, the growth was 31.2% in [7]; 68.7% in test [8]; 63.6% in test [9]; 45.4% in test [10]; 21.2% in test [11]; 72.6% in test [12]. For the same molecule, the growth was 70.6% in test [13]; 55.6% in test [14]; 23.8% in test [15]; 35.3% in [16]; 35.5% in [17]; 42% in [18]. Further, the growth is 32.6% in test [19] and 80.2% in test [20].

The record behind these values is PubChem BioAssay (NCI).
